Experimental data published in PubChem BioAssay (EPA / NIEHS).
Some structures have more than one record in an assay (separate samples or runs), and their calls can disagree. Activity calls are given as the source filed them. The calls were made as follows: active = hit-call score of the fitted dose curve at least 0.9, where 1 is the maximum; inactive = score below 0.9.

Experiment: CCTE_Deisenroth_5AR_NBTE_donor: CCTE's 5alpha-reductase NanoBRET Target Engagement Assay […], Deisenroth Lab (AID 2284319)
Details: actives raise or lower the signal
Description: CCTE_Deisenroth_5AR NBTE (5alpha-reductase NanoBRET Target Engagement Assay) is a cell-based, single-readout assay that uses HEK293T, a human kidney cell line, with measurements taken at 5 hours after chemical dosing in a 384 well plate. This assay includes a primary and secondary screen as well as an autofluorscence screen.CCTE_Deisenroth_5AR NBTE_donor is one of four assay components measured from the CCTE_Deisenroth_5AR NBTE assay. It is designed to make measurements of donor luminescence, as detected by bioluminescence intensity emission signals using spectrometry technology.Data from the assay component CCTE_Deisenroth_5AR NBTE_donor was analyzed into 1 assay endpoint. This assay endpoint, CCTE_Deisenroth_5AR NBTE_donor, was analyzed with bidirectional fitting relative to DMSO as the negative control and baseline of activity. Using a type of inducible reporter, gain or loss-of-signal activity can be used to understand changes in the donor luminescence as related to 5alpha-reductase catalytic function. Furthermore, this assay endpoint can be referred to as a secondary readout, because this assay has produced multiple assay endpoints where this one serves an artifact detection function.
For transient expression of the SRD5A2-NanoLuc fusion protein, HEK293T cells are reverse transfected with pNLF1-C-SRD5A2 expression vector and incubated for 20 hours to facilitate fusion protein expression. For assay setup, 384-well non-binding surface (NBS) microplates are pre-dispensed with test chemical across an 8-point concentration series (10 nM - 29.9 uM) with two technical replicates per run. Cell suspensions are dispensed into the microplates and incubated with test chemical for a duration of three hours. Following pre-incubation with test chemical, the testosterone tracer is dispensed into each well and incubated an additional two hours. The total incubation period with test chemical is five hours, with testosterone tracer added the final two hours to reach target engagement equilibrium. For the NanoBRET endpoint measurements, a solution of Nano-Glo substrate and extracellular NanoLuc inhibitor solution is added to each test well and immediately scanned on a plate reader configured with multichromatic emission settings for donor luminescence ([…]) and acceptor fluorescence ([…]). DMSO solvent controls are included as baseline control. Plate-matched samples are run with mock tracer conditions or testosterone tracer to discriminate any potential non-specific substrate interference.
For CO[C@H]1/C=C/O[C@@]2(C)Oc3c(C)c(O)c4c(O)c(c(/C=N/N5CCN(C)CC5)c(O)c4c3C2=O)NC(=O)/C(C)=C\C=C\[C@H](C)[C@H](O)[C@@H](C)[C@@H](O)[C@@H](C)[C@H](OC(C)=O)[C@@H]1C, the AC50 was 50 µM (active). For CCCCCCCCOC(=O)c1cc(O)c(O)c(O)c1, the AC50 was 74.7 µM (active). In the case of O=C(O)Cc1cc(I)c(Oc2ccc(O)c(I)c2)c(I)c1, the AC50 is reported as 28.2 µM (active). In the case of CCCCCCCCCCCO, the outcome is reported as “inactive”. In the case of COc1cc(C(=O)NC2CCN(C)CC2)ccc1Nc1ncc2c(n1)N(C1CCCC1)CC(F)(F)C(=O)N2C, the outcome is reported as “inactive”. In the case of CCN(CC)C(=O)c1cc(S(=O)(=O)Cc2ccccc2)c(N2CCC(c3ccccc3)CC2)cc1N(CC)CCN(C)C, the outcome is reported as “inactive” and the AC50 is reported as 10 µM (active). In the case of NCc1cccc(C2CCN(C(=O)c3ccc(C#Cc4ccccc4F)o3)CC2)c1, the outcome is reported as “inactive”. In the case of CN1C(=O)N(c2ccccc2Br)Cc2cnc(Nc3ccc4c(c3)OCC(CO)O4)nc21 (stereo not given), the outcome is reported as “inactive”. In the case of O=c1c(-c2ccc(O)cc2)coc2cc(O)cc(O)c12, the outcome is reported as “inactive”. With CCN(Cc1cccc(S(=O)(=O)O)c1)c1ccc(C(=C2C=CC(=[N+](CC)Cc3cccc(S(=O)(=O)O)c3)C=C2)c2ccccc2S(=O)(=O)[O-])cc1 the outcome was “inactive”. With CN1C(=O)CC[C@H]1c1cccnc1 the outcome was “inactive”. In the case of O=c1[nH]sc2ccccc12, the AC50 is reported as 81.2 µM (active). For CN(C)c1ccc(C(=C2C=CC(=[N+](C)C)C=C2)c2ccc(N(C)C)cc2)cc1, the AC50 was 12.6 µM (active). With CN(C[C@@H](CC[N+]12CCC(C3CCCCC3)(CC1)CC2)c1ccc(Cl)c(Cl)c1)C(=O)c1cc(C(F)(F)F)cc(C(F)(F)F)c1 the AC50 was 19.7 µM (active).
